Source: PubChem BioAssay
Only some compounds are listed: those with a hit (about 19% of all), similar ones and a draw of the others.
KB-3-1 tox – qHTS assay for MDR1-selective chemotherapeutics: Primary screen using the parental adenocarcinoma cell KB-3-1; Potency, µM (series often up to 46.1 µM), most hits filed as cytotoxic; KB-3-1 viability, CellTiter-Glo ATP luminescence, 72 h; 400,000 tested, 1.4% active; note: nearly all actives have a fitted effect of over 60% in size
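KB-3-1 parental drug-naive adenocarcinoma cells in DMEM/10% FBS, incubated 72 h at 37 C with pin-transferred compounds across a concentration series. Viability by CellTiter-Glo luminescence; concentration-response curves fitted after normalization.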
HT1080NT lethal – qHTS for induction of synthetic lethality in tumor cells producing 2HG: qHTS for the HT-1080-NT fibrosarcoma cell line | HT-1080-NT fibrosarcoma viability, CellTiter-Glo ATP luminescence, 48 h | Potency, µM (doses to about 46.1 µM), for the others: top-dose activity, negative = less viability, usual class: cytotoxic | 360,000 tested, 1.6% active | AID 686970, 2013;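 note: NT is the 2HG producing partner of a matched IDH1 knockdown line; 0% = DMSO-treated cells and -100% = media-only wells without cells; nearly all actives have a fitted effect of over 55% in size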
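HT-1080-NT fibrosarcoma cells (2HG-overproducing), 750 cells/well in RPMI with 5% FBS, dosed after 2 h and incubated 48 h at 37C. CellTiter-Glo luminescence normalized to DMSO and no-cell wells; concentration-response curves fitted and classed.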
KB-V1 MDR tox – qHTS assay for MDR1-selective chemotherapeutics: Primary screen using the drug-selected MDR subline cells KB-V1; KB-V1 MDR cells viability, CellTiter-Glo, 72 h; Potency, µM (series often up to 46.1 µM), hits mostly cytotoxic; 400,000 tested, 3.4% active; note: nearly all actives have a fitted effect of over 60% in size
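KB-V1, DMEM (no phenol red) + 10% FBS; cpd pin-transferred, titration series; 72 h, 37 degrees C; CellTiter-Glo, luminescence. Data normalized, curve-fit.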
TDP1 cell CPT – qHTS for Inhibitors of human tyrosyl-DNA phosphodiesterase 1 (TDP1): qHTS in cells in presence of CPT; chicken DT40 Tdp1-/-;hTDP1 cells + 20 nM CPT, ATP luminescence, 48 h; Potency, µM (doses to about 46.2 µM), for the others: at the top dose activity change, negative = growth inhibition, actives largely listed as inhibitors; 420,000 tested, 12% active; note: nearly all actives have a fitted effect of over 55% in size
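Chicken DT40 Tdp1-/- cells complemented with human TDP1, 400 cells/well, exposed to compounds plus 20 nM camptothecin for at least 48 h at 37 C; viability read as ATP content by CellTiter-Glo luminescence.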
HT1080 IDH1KD tx – qHTS for induction of synthetic lethality in tumor cells producing 2HG: qHTS for the HT-1080-IDH1KD cell line | HT-1080 IDH1 knockdown viability, ATP luminescence, 48 h | Potency, µM (series often up to 46.1 µM), for inactives: at the highest dose activity, negative = toxicity, actives largely listed as cytotoxic | 360,000 tested, 2% active | AID 686971, 2013;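 note: 0% = DMSO wells and -100% = cell-free medium wells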
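Using the IDH1-knockdown HT-1080 line run in the same batch and compound series as the NT line, viability after 48 h at 37 °C was determined by CellTiter-Glo luminescence and expressed as % activity.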
DT40 TDP1 no CPT – qHTS for Inhibitors of human tyrosyl-DNA phosphodiesterase 1 (TDP1): qHTS in cells in absence of CPT | 420,000 tested, 15% active | DT40 Tdp1-/- hTDP1 cells, no CPT, ATP luminescence, 48 h | AID 686978, 2013 | Potency, µM (series often up to 46.2 µM), for the others: top-dose activity change, negative = growth inhibition, actives largely listed as inhibitors; note: nearly all actives have a fitted effect of over 55% in size
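Stably hTDP1-transfected Tdp1-null chicken DT40 cells were treated with library compounds minus camptothecin and grown for at least 48 hr at 37 °C, after which cellular ATP was quantified by luminescence.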
Starred values were filed as active, the others as inactive; i = inactive; ? = inconclusive; nt = not tested or not shown; [ ] = another dose, or the depositor's remark. Calls come from the whole dose curve; as a rule, active = well fitted curve in the direction sought with a large enough effect; inconclusive = small, poorly fitted or top-dose-only effect, or another doubt; inactive = no such curve, though single readings can be large; an effect the other way counts as inactive or inconclusive. Unless noted, % is set by controls: 0 for no effect and ±100 for the full control effect; potency is the fitted concentration of half-maximal effect.

SMILES | KB-3-1 tox | HT1080NT lethal | KB-V1 MDR tox | TDP1 cell CPT | HT1080 IDH1KD tx | DT40 TDP1 no CPT
C=CC[C@H](CC(=O)N[C@H](CO)Cc1ccccc1)C(=O)N[C@H](COC(=O)[C@@H](CC=C)Cc1ccc(F)cc1)Cc1c[nH]c2ccccc12 | i | -4.6% | i | -2.0% | -7.0% | -10.5%
Cc1c(C(=O)N2CCCC2)sc2ncnc(NCCN(C)C)c12 | nt | nt | nt | -3.2% | nt | -11.2%
COc1ccc(N(CC(=O)Nc2cc(C)ccc2C)S(=O)(=O)c2c(C)noc2C)cc1 | ? | -6.1% | ? | ? | -25.6% | -26.5%
Cc1c(Cl)cccc1Nc1nn2c(=O)c3ccc(C(=O)NCCc4ccccc4)cc3nc2s1 | i | nt | i | 8.2µM* | nt | 5.17µM*
CN(C)c1ccc(N=Cc2ccco2)cc1 | i | -28.3% | i | 8.2µM* | ? | 5.17µM*
CCCc1cc(=O)oc2c3c(c4c(c12)OC(C)(C)C=C4)OC(C)C(C)C3O (configuration not stated) | ? | 5.8µM* | ? | 8.2µM* | 3.66µM* | 6.51µM*
CCCC(=O)N1CCCC1(C)C(=O)Nc1cc(C)ccc1C (configuration not stated) | i | ? | i | 1.8% | 20.2% | -0.4%
CN(C)c1nc(OCCNC(=O)COc2ccc(Cl)cc2Cl)nc(N2CCOCC2)n1 | i | -9.2% | ? | 14.6µM* | -4.0% | 13µM*
Cc1cc(C)c2c(CC(=O)NCc3ccco3)coc2c1 | ? | ? | 14.6µM* | ? | ? | ?
COc1cc(/C=N\NC(=O)C(C)(C)O)ccc1OC/C=C/c1ccccc1 | i | -7.4% | i | ? | -25.6% | -23.6%
Cc1ccc(C)c(S(=O)(=O)C(C#N)c2nc3ccccc3nc2N2CCOCC2)c1 (configuration not stated) | ? | -11.2% | 11.6µM* | -19.1% | -9.9% | ?
CCCCn1c(/C=N/Nc2nc3ccccc3[nH]2)nc2ccccc21 | ? | ? | i | 4.61µM* | 14.6µM* | 5.17µM*
COc1ccc(S(=O)(=O)N2CCN(Cc3nc4ccc(C)cc4o3)CC2)cc1OC | i | nt | i | ? | nt | -19.8%
O=C(Nc1ccccc1C(F)(F)F)c1ccc(CN2CCC(Cc3ccccc3)CC2)cc1 | ? | 16.4µM* | ? | 18.4µM* | 23.1µM* | -95.6%
CCOC(=O)c1ccc(-n2c(O)c(/C=N/NC(=O)C3COc4ccccc4O3)c3ccccc3c2=O)cc1 (configuration not stated) | i | -12.8% | 16.4µM* | ? | -13.3% | ?
OCCC1CN(Cc2cccn2-c2nccs2)CCN1Cc1ccccc1 (configuration not stated) | i | 2.8% | i | -26.3% | 10.0% | -5.8%
Cc1ccc(NC(=O)CSc2nc3ccc(NC(=O)c4cccc(Cl)c4)cc3s2)c(C)c1 | i | nt | i | ? | nt | ?
CCN(CC)C(=O)[C@H]1CC(CC(=O)NCc2ccco2)C(=O)N2CCc3c([nH]c4ccc(OC)cc34)[C@]12C (some centres not stated) | i | -0.1% | i | -14.6% | -1.1% | -24.8%
CCc1ccc(-c2nn(CC(=O)NCc3ccccc3)c3c2cnc2ccc(C)cc23)cc1 | i | nt | ? | -10.8% | nt | -13.1%
CC(=O)Nc1ccc(OCc2ccc(S(=O)(=O)Cc3ccccc3)cc2)cc1 | i | 6.8% | ? | -10.3% | 1.2% | ?
Cc1ccc(Nc2nc(NCCCN3CCOCC3)nc(N)c2[N+](=O)[O-])cc1C | i | 5.5% | i | ? | -0.1% | 18.4µM*
CCN(CC)C(=O)c1c(-c2ccccc2)c(-c2ccccc2)nn(C)c1=O | nt | nt | nt | 4.6% | nt | -0.9%
COC(=O)c1ccc(Nc2nnc(-c3ccc(C)c(S(=O)(=O)NCC4CCCO4)c3)c3ccccc23)cc1 (configuration not stated) | i | -2.2% | i | 23.1µM* | -15.9% | 23.1µM*
COc1ccc(NC(=O)C2CC(c3ccc(OC)c(OC)c3)=NO2)cc1OC (configuration not stated) | i | 4.2% | i | 2.7% | 2.9% | -26.1%
COc1cccc(-c2cnc3c(NC(C)=O)cc(-c4cc(OC)c(OC)c(OC)c4)cn23)c1 | i | ? | ? | ? | ? | ?
SMILES | KB-3-1 tox | HT1080NT lethal | KB-V1 MDR tox | TDP1 cell CPT | HT1080 IDH1KD tx | DT40 TDP1 no CPT
Cc1ccc(C(=O)CCC(=O)NNC(=O)c2ccccc2O)cc1 | i | -0.3% | ? | -2.3% | 5.2% | 18.4%
CCCCNC(=O)CN1CCN(c2ncc(NC(=O)c3ccc(Cl)cc3)cc2C(=O)O)CC1 | i | nt | i | -1.3% | nt | 5.0%
Cc1ccc(NC(=O)c2cc(=O)[nH]c3ccccc23)cc1 | i | -3.5% | i | -2.0% | -11.5% | 23.4%
C[C@@H](C(=O)N=c1sc2ccccc2n1C)N1C(=O)C2CC=CCC2C1=O (some centres not stated) | i | -1.6% | i | -21.6% | -18.3% | ?
COc1ccc(OC)c(-c2noc(N3CCN(c4cccc(C)c4C)CC3)n2)c1 | ? | nt | ? | -9.9% | nt | -17.9%
COc1ccc(CN(CC2CCCO2)C(=O)CN2C(=O)C(C)Oc3ccc(C)cc32)cc1OC (configuration not stated) | i | -1.6% | ? | ? | -5.3% | 18.4µM*
Cc1ccc(C)c(Nc2nn3c(=O)c4cc5c(cc4nc3s2)OCO5)c1 | i | nt | i | 16.4µM* | nt | 18.4µM*
CC(=O)N1c2ccc(S(=O)(=O)N3CCC(C(=O)Nc4cccc(C)n4)CC3)cc2CC1C (configuration not stated) | ? | -5.6% | i | ? | -27.4% | ?
Cc1ccc2nc(C)c(C(=O)N/N=C/c3cccs3)cc2c1 | ? | 2.9% | i | -10.5% | -3.3% | ?
COc1ccccc1-c1noc(CCC(=O)Nc2cccc(C(F)(F)F)c2)n1 | ? | -0.2% | 20.6µM* | ? | -18.8% | ?
